Among the data in PubChem BioAssay (NCI) are growth values, retold here.

Assay in all cases: NCI-60 one-dose screen, 48 h (100 = growth as untreated, 0 = no growth, -100 = all killed)
Holding throughout (details): 10 µM

For assay [1], the system named is RPMI-8226 leukemia.
Assay [2] deals with OVCAR-8 ovarian.
Assay [3] deals with OVCAR-5 ovarian.
For assay [4], the system named is OVCAR-4 ovarian.
Assay [5] has as its system SK-OV-3 ovarian.
Assay [6] deals with IGROV1 ovarian.
Assay [7] concerns OVCAR-3 ovarian.
Assay [8] relates to HS 578T breast.
In assay [9] the test system is NCI/ADR-RES ovarian.
Assay [10] concerns SR leukemia.

Structures are written as SMILES. The panel holds about 83,000 compounds, 20% with a hit somewhere; the sample as a whole holds those more often.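 Cell lines were cultured in 96-well plates, exposed to a single compound concentration, and assessed for percent growth 48 hours later.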 Unmarked numbers belong to inactive results. Calls of active or inactive are those of the source. Rule for the calls: active = growth percent below 10; inactive = the rest.

For `CCCCCCCCCCCCCCCCCCCC(=O)NCCc1c[nH]c2ccc(O)cc12`, the growth in [1] was 28.2%; in assay [2] it was 102%; in assay [3] it was 111%; in assay [4] it was 98%; in [5], 137%; in [6] it was 93.6%. Moreover, the values for the growth in assay [7], in [8] and in assay [9] were 87.4%, 112% and 96.2%, respectively.

Consider `CC1(c2ccccc2)NC(=O)N(CC(=O)Nc2ccc(C(=O)/C=C/c3ccc(Br)cc3)cc2)C1=O` (stereo not given), for which the growth is 15.5% in assay [10]; 41.3% in [2]; 76% in [3]; 43.3% in assay [4]; 94.3% in assay [5]; 61.6% in [6]. Further, the values for the growth in [7], in [8] and in [9] were 27.4%, 53.4% and 79.8%, respectively.

In the case of `COc1cc(/C=C/C(=O)c2ccc(NC(=O)CN3C(=O)NC(C)(c4ccccc4)C3=O)cc2)cc(OC)c1OC` (stereo not given), the growth in assay [10] is 5.93% (active); in assay [2], 10.4%; in assay [3] it was 34.6%; in assay [4] it was 32.9%; in [5] it was 112%; in assay [6] it was 26.7%. Besides, the growth was -6.99% (active) in assay [7], 39.3% in [8] and 102% in assay [9].

Take `Nc1cccnc1/C=N/NC(=S)NCCNC(=O)c1ccc(-n2nc(-c3ccccc3O)nc2-c2ccccc2O)cc1`: the growth was -3.08% (active) in assay [1]; 14.6% in assay [2]; 26.3% in assay [3]; 22.1% in [4]; 17.1% in assay [5]; 12.5% in [6]. Moreover, the growth in assay [7] was 39.6%; in [8], 34.6%; in assay [9], 67.4%.

Take `O=C(Nc1ccc(Cl)c(C(F)(F)F)c1)c1cncc(C#Cc2cnc3ccc(N4CCOCC4)nn23)c1`: the growth in assay [10] is 2.44% (active); in assay [2] it was 3.66% (active); in [3], 19.4%; in assay [4] it was 13.6%; in [5], 10.7%; in assay [6], -14.1% (active). Besides, the growth in [7] is 13.6%; in assay [8], -25.3% (active); in assay [9], -5.95% (active).

Regarding `COc1ccc([C@H]2C(C(=O)c3ccc(Cl)cc3)C3(N[C@@H]2c2ccccc2)C(=O)Nc2ccc(Cl)cc23)cc1` (stereo not given in full), the growth in [1] was -11% (active); in assay [2] it was 15.3%; in assay [3] it was -23.4% (active); in assay [4], 20.4%; in assay [5], 17.3%; in [6], -1.76% (active). In addition, the growth is -10.8% (active) in [7], -10.1% (active) in [8] and -47.1% (active) in [9].

`N#C/C(=C\c1ccc(N(c2ccccc2)c2ccccc2)cc1)C(N)=O`: the growth was 69.1% in assay [10]; 19.8% in [1]; -60.6% (active) in [3]; 4.67% (active) in assay [4]; 56% in [5]; -21.2% (active) in assay [6]. Besides, the growth in assay [7] was 3.69% (active); in assay [8] it was 99.2%; in assay [9], 57.4%.

For `N#Cc1c(-c2ccc(Cl)cc2)cc(-c2ccccc2)nc1OCc1ccccc1`, the growth in [10] is 42.2%; in [1], 60.3%; in assay [3], 92.9%; in assay [4], 76.9%; in assay [6], 87%; in assay [7], 97.9%. The growth in assay [8] is 85.2%; in assay [9] it was 76%.

As for `Cc1ccc(-c2nc3ccc(C(=O)N=Nc4c(O)[nH]c5ccc(Br)cc45)cc3[nH]2)cc1`, the growth in assay [1] is 49.6%; in assay [2] it was 39.9%; in assay [3], 62.8%; in [4], 45.7%; in assay [5], 96.1%; in assay [6], 87.4%. The growth in assay [7] is 49.4%; in [8] it was 94.1%; in [9], 99.7%.

For `Nc1n[nH]c2cccc(C#Cc3cccc(NC(=O)Nc4cc(C(F)(F)F)cc(C(F)(F)F)c4)c3)c12`, the growth in assay [1] was -16.3% (active); in assay [2], -5.59% (active); in assay [3], -46% (active); in assay [4], -3.45% (active); in assay [5], -28.9% (active); in assay [6] it was -66% (active). The growth in assay [7] is -20.4% (active); in assay [8], -20.5% (active); in assay [9] it was -48.9% (active).

With `COc1cccc(COc2ccc(/C=C3\Oc4cc(O)ccc4C3=O)cc2)c1`, the growth in assay [10] is 21.4%; in assay [1], 32.1%; in assay [3], 77.6%; in [4] it was -9.02% (active); in assay [5], 77.4%; in [6], 53.7%. Also, the growth in [7] was 24.9%; in assay [8] it was -7.04% (active); in [9], 24.8%.

Regarding `O=C(Nc1cccc(C(F)(F)F)c1)c1cncc(C#Cc2cnc3ccc(N4CCOCC4)nn23)c1`, the growth in assay [10] was -1.17% (active); in assay [2], 3.84% (active); in assay [3], 1.83% (active); in [4], 12.7%; in assay [5], 3.44% (active); in assay [6] it was 1.76% (active). The growth in assay [7] was -23.6% (active); in [8] it was -22.4% (active); in assay [9] it was -24% (active).

Take `CN(C)c1ccc(/C=C/C(=O)c2ccc(NC(=O)CN3C(=O)NC(C)(c4ccccc4)C3=O)cc2)cc1` (stereo not given): the growth in assay [10] is 42.7%; in assay [2], 67.1%; in assay [3], 86%; in assay [4], 55.4%; in assay [5], 117%; in assay [6], 86.7%. Besides, the figures for the growth in assay [7], in assay [8] and in assay [9] were 61.7%, 78% and 86.6%, respectively.

`O=C1Nc2cc(-c3ccc(NC(=O)c4cccs4)cc3)ccc2/C1=C/c1ccc[nH]1`: the growth is 52.4% in assay [1]; 63.4% in assay [2]; 89.7% in assay [3]; 50.4% in [4]; 108% in assay [5]; 97.8% in [6]. In addition, the values for the growth in assay [7], in [8] and in [9] were 69.6%, 73.3% and 62.1%, respectively.

Regarding `CC1=N/C(=C\c2ccc(N(C)C)cc2)C(=O)N1CCc1ccc(S(N)(=O)=O)cc1`, the growth was 86.4% in [10]; 87.1% in assay [1]; 116% in [3]; 99.7% in assay [4]; 95.3% in [5]; 103% in [6]. For the same compound, the results for the growth in [7], in [8] and in [9] were 109%, 91.6% and 96.6%, respectively.

`COC(=O)C[C@](O)(CCCC(C)(C)O)C(=O)O[C@H]1C(OC)=C[C@@]23CCC(=O)N2CCc2cc4c(cc2[C@@H]13)OCO4`: the growth in [10] is 80.6%; in [1] it was 106%; in assay [3], 102%; in [4], 90.1%; in assay [5], 103%; in assay [6], 93%. Besides, the growth is 94.8% in [7], 87.9% in assay [8] and 102% in assay [9].

As to `O=C1NC(=NC23CC4CC(CC(C4)C2)C3)N/C1=C\c1ccc2ncsc2c1`, the growth in assay [1] is -14.7% (active); in assay [2], 10.5%; in [3], -7.67% (active); in assay [4], 8.44% (active); in [5], 25.1%; in assay [6] it was 4.69% (active). Besides, the growth in assay [7] is -6.21% (active); in assay [8], -0.802% (active); in assay [9], -10.5% (active).

For `CCOP(=O)(OCC)O[C@H]1CCC(=O)[C@@H]2[C@H]1[C@H]1C[C@@H]3[C@@]4(C)CCCC(C)(C(=O)OC)[C@@H]4CC[C@@]23C=C1C(C)C` (stereo not given in full), the growth in [10] was 37.5%; in assay [1], 21.9%; in assay [3], 92.7%; in assay [4], 49.5%; in [5], 54%; in assay [6], 72.1%. Also, the growth is 67.7% in assay [7], 59.5% in [8] and 44.3% in assay [9].

Consider `COc1cccc(/C=N/NC(=O)c2ccc3nc(-c4ccc(Cl)cc4)[nH]c3c2)c1O`, for which the growth in assay [10] was -36.8% (active); in assay [1] it was -50.5% (active); in assay [3], -63% (active); in [4] it was -36.3% (active); in assay [5], -84.6% (active); in assay [6] it was -77.2% (active). In addition, the values for the growth in assay [7], in assay [8] and in assay [9] were -87.4% (active), -54.7% (active) and 50.7%, respectively.

Regarding `COc1cc(/C=C/C(=O)c2cc(OC)c(OC)c(OC)c2)ccc1Oc1nc(Nc2ccc(F)cc2)nc(N(C)C)n1`, the growth in assay [10] was -5.9% (active); in assay [1] it was -19.8% (active); in assay [3] it was -44.7% (active); in assay [4], 18.4%; in assay [5], 49.5%; in assay [6], -64.3% (active). The results for the growth in assay [7], in assay [8] and in [9] were 12.1%, 16.1% and -29.6% (active), respectively.

As for `O=C(Nc1cccc(C(F)(F)F)c1)c1cncc(C#Cc2cnc3cccnn23)c1`, the growth is 9.35% (active) in assay [10]; 41% in assay [2]; 56.3% in [3]; 64.9% in assay [4]; 83.6% in assay [5]; 41.6% in assay [6]. Moreover, the growth was 43.7% in [7], 45.7% in assay [8] and 16.6% in [9].

With `CC1(c2ccccc2)NC(=O)N(CC(=O)Nc2ccc(C(=O)/C=C/c3ccc(Cl)cc3)cc2)C1=O` (stereo not given), the growth is -13.3% (active) in [10]; 17.7% in assay [2]; 34.5% in [3]; 24.8% in assay [4]; 66% in assay [5]; -19.8% (active) in assay [6]. The growth is -69.9% (active) in assay [7], 48.9% in [8] and 48.9% in assay [9].

For the compound `COc1ccc(N(C)c2cc(C#N)nc3ccccc23)cc1/C=C/C(=O)NO`, the growth in [1] is 5.81% (active); in assay [2], -37.9% (active); in assay [3] it was -46.2% (active); in [4], 7.41% (active); in assay [5], -22.7% (active); in assay [6], -57.4% (active). In addition, the figures for the growth in [7], in assay [8] and in assay [9] were -43.4% (active), -18.2% (active) and -41.9% (active), respectively.

With `COc1ccc(-c2ccc(SCC(=O)Nc3ccc(C#N)cc3)nn2)cc1`, the growth is 89.2% in [10]; 91% in assay [1]; 101% in [3]; 83.8% in [4]; 91.6% in [5]; 88.4% in assay [6]. For the same compound, the growth in [7] is 121%; in assay [8] it was 67.8%; in [9], 83.7%.

Consider `COc1cc(C2CC(c3ccccc3)=Nc3c(N)nc(N)nc3N2)ccc1Oc1nc(Nc2ccc(F)cc2)nc(N(C)C)n1` (stereo not given), for which the growth in assay [10] is 2.83% (active); in assay [1], 13.5%; in [3] it was 85.8%; in assay [4], 35.5%; in assay [6], 50.8%; in assay [7] it was 36.4%. The growth was 48.1% in assay [8] and 36.8% in [9].

On to `COc1ccc2nc(Cl)c(-c3cc(-c4ccccc4)nc(=S)[nH]3)cc2c1`, for which the growth in assay [1] is 71.7%; in [2] it was 68.2%; in [3], 95.1%; in assay [4], 90.1%; in assay [5], 37.4%; in assay [6], 79%. Moreover, the growth is 80.8% in [7], 31.7% in [8] and 40.9% in assay [9].

`CN(C(=O)c1ccc(C(F)(F)F)cc1C(F)(F)F)c1sc2c(c1C#N)CCC(=O)C2`: the growth was 1.6% (active) in assay [10]; 14.3% in [1]; 108% in assay [3]; 59.3% in assay [4]; 85.9% in assay [5]; 97.6% in assay [6]. In addition, the growth was 29.7% in [7], 69.4% in assay [8] and 55% in assay [9].

`O/N=C(\CSc1nnc(-c2c[nH]c3ccccc23)n1-c1ccccc1)c1ccc(Br)cc1`: the growth in assay [10] was 1.29% (active); in assay [1] it was -13.1% (active); in assay [3] it was -82.5% (active); in assay [4], -83.4% (active); in assay [5], -50.2% (active); in [6], -65.4% (active). Also, the figures for the growth in assay [7], in [8] and in assay [9] were 0.699% (active), -39.4% (active) and -73.9% (active), respectively.
